According to PubChem BioAssay AID802 (Columbia University Molecular Screening Center, 2007):
The whole screen tested about 95,000 compounds, of which about 460 (0.48%) were called active. This is one part of a sample in which actives are shown more often than they occur.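 Rule for the calls: active = inhibition above the batch mean plus 3 SD, with images confirmed as a hit by eye (cut at about 37% in these data); inconclusive = inhibition above that limit but hit not confirmed in images; inactive = inhibition not above that limit.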

Assay: inhibitors of TNFa-induced VCAM1 expression, primary screen, imaging, HUVEC, TNFa stimulus, immunofluorescence (AID 802);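 note: 0% = TNF-stimulated DMSO wells and 100% = unstimulated control wells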
Details: HUVEC TNFa-induced VCAM-1 immunofluorescence, high-content imaging; at 2 µM; active compounds read high

Compound | inhibition
Cc1ccc(-n2nc3ccc(NC(=O)/C=C/c4ccco4)cc3n2)cc1C | 46.8% (active)
O=C(O)c1ccccc1-c1ccccc1C(=O)Nc1cccc2ccccc12 | 7.4% (inactive)
Cc1cc2cc3c(cc2nc1SCC(=O)Nc1c(C)cccc1C)CCC3 | 6% (inactive)
COc1ccc(/C=N\NC(=O)c2sc(N)nc2C)cc1OC | -10.1% (inactive)
CSc1nc2nc3c(c(=O)n2[nH]1)CCC3 | 7.1% (inactive)
O=C(Nc1ccc(-c2nnc(-c3ccccc3)o2)cc1)c1ccc(Br)o1 | -17.2% (inactive)
CCN(CC)S(=O)(=O)c1ccc2c3c(cccc13)C(=O)S2 | 8.1% (inactive)
CC(C)c1nc(N2CCOCC2)c(C#N)c2c1COC(C)(C)C2 | -40.7% (inactive)
COC(=O)c1cc2nc(-c3ccccc3)cc(C(F)(F)F)n2n1 | -20.1% (inactive)
C=CCn1c(N)c(S(=O)(=O)c2cccs2)c2nc3ccccc3nc21 | -6.6% (inactive)
COc1cc(C(=O)N2CCN(C/C=C/c3ccccc3)CC2)cc(OC)c1C | -10.4% (inactive)
CCC(C)(C)n1nnnc1CN1CCN(c2nc3ccc(C)cc3cc2C#N)CC1 | 3.1% (inactive)
O=C(NC(Nc1nc2ccc([N+](=O)[O-])cc2s1)(C(F)(F)F)C(F)(F)F)c1ccccc1 | 88.1% (active)
COC(=O)c1cc(OC)c(OC)cc1NC(=O)CSc1ccc(C)cc1 | -25% (inactive)
Cc1nnc(SCc2nc3ccccc3nc2C)s1 | -5.5% (inactive)
CCCSC(=S)NC1CCS(=O)(=O)C1 (stereo unspecified) | 4.3% (inactive)

Compound | inhibition
COc1ccc(NC(=O)/C(Cl)=C(/Cl)S(=O)Cc2ccc(C)cc2)cn1 (stereo unspecified) | 90.4% (active)
O=C1Cc2ccccc2Sc2ccc(Cl)cc21 | 10% (inactive)
CC1CCN(S(=O)(=O)c2ccc(S(=O)(=O)NCc3ccco3)cc2)CC1 | -20.1% (inactive)
O=C(N/N=C\c1ccc(-c2ccc(Cl)c(Cl)c2)o1)C(=O)N1CCCC1 | -4.3% (inactive)
Cc1ccc2nc(SCc3nnc(-c4ccccc4[N+](=O)[O-])o3)c(C#N)cc2c1 | 6% (inactive)
CCc1ccc(/C=N/NC(=O)c2ccc(OC3CCCC3)cc2)s1 | -3.5% (inactive)
O=C(O)c1cccnc1NC1CCCC1 | -5.2% (inactive)
O=S(=O)(Cc1cc(Sc2ccccc2)nc(-c2ccccc2)n1)c1ccccc1 | -28.4% (inactive)
COc1ccc2oc(C)c(NC(C)=O)c2c1 | 0.3% (inactive)
CCCOC(=O)c1[nH]c2c(c1C)C(=O)CC(c1cccs1)C2 (stereo unspecified) | 65% (active)
O=C(Cc1ccc(-n2c(=O)[nH]c3ccccc3c2=O)cc1)N1CCN(c2cccc(Cl)c2)CC1 | 1.3% (inactive)
c1ccc(CSc2nnc(-c3ccco3)n2Cc2ccccc2)cc1 | -1.6% (inactive)
CCOC(=O)Cc1csc(NC(=O)CSc2nnc(-c3cccnc3)n2Cc2ccco2)n1 | 15.6% (inactive)
CC(=O)Nc1ccc(N2C(=O)CCC2=O)cc1C | 8.8% (inactive)
Cc1cc(C)cc(OCC(=O)Nc2nc3ccc([N+](=O)[O-])cc3s2)c1 | 21.3% (inactive)
